Measurements from PubChem BioAssay.
Where “and” joins values, the source holds several entries; their conditions need not be identical. Identical values can stand only once. For part of these data: Entries with a potency or affinity are not part of this list. Some structures have more than one record in an assay (separate samples or runs), and their calls can disagree. Calls of active or inactive are those of the source. Unless noted, no rule for the calls is given here.

How the values were obtained:
[1] = antimalarial activity against Dd2 strain (AID 2302;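 active = growth inhibition above 50% at the single 2 µM test dose, taken to imply half-maximal potency below 2 µM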;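 also: 0% = DMSO untreated growth and 100% = chloroquine plus artemisinin killed control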); details: P. falciparum Dd2 in RBCs, LDH growth readout, 72 h; at 2 µM; stronger effect = higher value
[2] = human hepatoma cell viability loss – ATP luminescence, cytotoxicity control for P. falciparum antimalarial project, primary screen (AID 2303;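 active = inhibition above 50%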;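 also: 0% = DMSO wells and 100% = digitonin-killed cells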); details: HepG2 viability, 24-48 h, at 10 µM, stronger effect = higher value
[3] = target: L-lactate dehydrogenase (Plasmodium falciparum (isolate CDC / Honduras)) (UniProt Q27743); assay: PfLDH activity inhibition – cell lysate, 3D7 strain, counter-screen for P. falciparum growth inhibition project (AID 2304);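 also: 0% = vehicle and 100% = reference inhibitor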; details: P. falciparum 3D7 crude extract, LDH APAD/NBT absorbance; at 2 µM; stronger effect = higher value
Sequence of L-lactate dehydrogenase (Plasmodium falciparum (isolate CDC / Honduras)) (Q27743 whole entry, looked up): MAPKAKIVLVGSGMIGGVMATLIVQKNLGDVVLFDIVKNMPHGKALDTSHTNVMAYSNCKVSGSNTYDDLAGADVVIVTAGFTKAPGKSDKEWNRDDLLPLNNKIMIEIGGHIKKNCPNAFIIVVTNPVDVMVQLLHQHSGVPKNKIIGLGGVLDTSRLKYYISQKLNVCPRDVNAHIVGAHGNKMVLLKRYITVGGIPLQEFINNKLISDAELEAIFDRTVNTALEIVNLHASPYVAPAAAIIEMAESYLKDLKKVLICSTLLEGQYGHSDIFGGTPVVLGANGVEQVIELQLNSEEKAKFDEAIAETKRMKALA

[4] = inhibition of 3D7 malaria parasite growth – strain 3D7 (AID 2306);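 also: 0% = DMSO wells and 100% = chloroquine plus artemisinin control wells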; details: P. falciparum 3D7 erythrocytic growth, LDH absorbance, 72 h; at 2 µM; stronger effect = higher value
[5] = target: Calcium-dependent protein kinase 1 (Plasmodium falciparum (isolate 3D7)) (UniProt P62344); assay: PfCDPK1 kinase inhibitors, biochemical, TCAMS library (AID 1159585; cut-off not given, nearly all actives have IC50 up to about 0.98 µM;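 also: inhibitors leave more ATP so luminescence rises with inhibition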); details: recombinant PfCDPK1, Kinase-Glo ATP depletion luminescence
Sequence of Calcium-dependent protein kinase 1 (Plasmodium falciparum (isolate 3D7)) (P62344 whole entry, looked up): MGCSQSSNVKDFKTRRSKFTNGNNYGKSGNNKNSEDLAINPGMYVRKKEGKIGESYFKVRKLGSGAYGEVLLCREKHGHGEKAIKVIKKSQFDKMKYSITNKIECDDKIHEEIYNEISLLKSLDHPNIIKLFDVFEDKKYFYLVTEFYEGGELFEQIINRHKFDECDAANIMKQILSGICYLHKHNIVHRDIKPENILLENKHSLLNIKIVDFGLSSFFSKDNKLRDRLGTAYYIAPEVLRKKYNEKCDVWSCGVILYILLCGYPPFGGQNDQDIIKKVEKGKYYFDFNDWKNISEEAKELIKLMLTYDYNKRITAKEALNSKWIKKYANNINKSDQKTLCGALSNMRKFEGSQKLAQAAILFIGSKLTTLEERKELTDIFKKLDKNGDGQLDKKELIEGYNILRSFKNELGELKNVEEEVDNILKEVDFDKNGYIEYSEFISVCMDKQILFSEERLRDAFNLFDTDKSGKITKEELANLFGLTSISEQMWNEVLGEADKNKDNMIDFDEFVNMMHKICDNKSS

[6] = target: Plasmodium falciparum protein kinase 6 (PK6, PF3D7_1337100) (UniProt Q8IDW1); assay: PfPK6 kinase inhibitors, biochemical, TCAMS library (AID 1159586); details: recombinant PfPK6, Kinase-Glo ATP depletion luminescence
Sequence of Plasmodium falciparum protein kinase 6 (PK6, PF3D7_1337100) (Q8IDW1 1-305): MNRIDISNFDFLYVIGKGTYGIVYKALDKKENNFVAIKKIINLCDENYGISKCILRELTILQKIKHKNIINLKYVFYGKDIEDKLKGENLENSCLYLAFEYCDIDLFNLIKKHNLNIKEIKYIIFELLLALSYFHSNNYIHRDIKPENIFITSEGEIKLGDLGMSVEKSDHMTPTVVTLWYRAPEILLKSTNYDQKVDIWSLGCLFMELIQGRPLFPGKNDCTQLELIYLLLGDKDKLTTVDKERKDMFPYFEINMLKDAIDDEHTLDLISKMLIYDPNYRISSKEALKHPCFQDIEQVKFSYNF

[7] = target: Protein kinase 7 (PK7), Plasmodium falciparum 3D7 (PF3D7_0213400) (UniProt Q7YTF7); assay: inhibition of Plasmodium PK7 catalytic activity – biochemical, TCAMS antimalarial set, Kinase-Glo luminescence (AID 1159587); details: recombinant PfPK7, Kinase-Glo ATP depletion luminescence
Sequence of Protein kinase 7 (PK7), Plasmodium falciparum 3D7 (PF3D7_0213400) (Q7YTF7 1-343): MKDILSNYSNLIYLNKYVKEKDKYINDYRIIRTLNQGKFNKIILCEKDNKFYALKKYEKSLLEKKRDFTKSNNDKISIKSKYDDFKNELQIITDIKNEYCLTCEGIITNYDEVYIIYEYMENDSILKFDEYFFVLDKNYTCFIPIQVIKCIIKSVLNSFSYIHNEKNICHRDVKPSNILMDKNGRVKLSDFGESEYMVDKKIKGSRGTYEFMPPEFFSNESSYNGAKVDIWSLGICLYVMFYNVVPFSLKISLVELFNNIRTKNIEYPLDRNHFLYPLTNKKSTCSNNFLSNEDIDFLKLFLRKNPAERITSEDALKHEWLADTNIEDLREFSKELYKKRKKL

[8] = target: Calcium-dependent protein kinase 4 (Plasmodium falciparum (isolate 3D7)) (UniProt Q8IBS5); assay: PfCDPK4 kinase inhibitors, biochemical, TCAMS library (AID 1159588; cut-off not given, nearly all actives have IC50 up to about 0.91 µM); details: recombinant PfCDPK4, Kinase-Glo ATP depletion luminescence
Sequence of Calcium-dependent protein kinase 4 (Plasmodium falciparum (isolate 3D7)) (Q8IBS5 whole entry, looked up): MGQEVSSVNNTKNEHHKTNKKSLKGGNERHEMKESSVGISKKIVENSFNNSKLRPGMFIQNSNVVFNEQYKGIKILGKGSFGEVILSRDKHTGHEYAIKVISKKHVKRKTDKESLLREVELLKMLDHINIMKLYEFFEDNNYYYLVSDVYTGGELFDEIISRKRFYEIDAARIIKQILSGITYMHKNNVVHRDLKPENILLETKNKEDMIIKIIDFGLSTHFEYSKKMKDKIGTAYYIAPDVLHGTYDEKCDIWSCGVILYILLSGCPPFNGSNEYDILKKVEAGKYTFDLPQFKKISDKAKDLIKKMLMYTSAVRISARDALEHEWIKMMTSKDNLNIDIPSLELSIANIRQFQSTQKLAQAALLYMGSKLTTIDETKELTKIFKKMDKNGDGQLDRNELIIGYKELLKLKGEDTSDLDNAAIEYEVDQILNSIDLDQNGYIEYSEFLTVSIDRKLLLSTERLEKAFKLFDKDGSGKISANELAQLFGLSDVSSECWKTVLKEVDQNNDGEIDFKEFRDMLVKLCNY

| SMILES | growth inhibition [1] | inhibition [2] | inhibition [3] | growth inhibition [4] | outcome [5] | outcome [6] | outcome [7] | outcome [8] |
| --- | --- | --- | --- | --- | --- | --- | --- | --- |
| CS(=O)(=O)c1ccc2nc(NC(=O)c3csnn3)sc2c1 | 95% (active) | 3% (inactive) | 0% (inactive) | 90% (active) | inactive | inactive | inactive | inactive |
| CN(C)CCOc1cc(NC(=O)Nc2ccc(-c3ccncc3)c(C(F)(F)F)c2)ccc1Cl | 79% (active) | 36% (inactive) | 3% (inactive) | 100% (active) | inactive | inactive | inactive | inactive |
| COc1ccccc1C1CCN(C2CCC(NC(=O)/C=C/c3cc(F)cc(F)c3)CC2)CC1 (configuration not stated) | 15% (inactive) | 45% (inactive) | 0% (inactive) | 91% (active) | inactive | inactive | inactive | inactive |
| CC(=O)N/N=C/[C@H](CCc1ccccc1)NC(=O)[C@H](CC(C)C)NC(=O)c1ccc(OCCN2CCOCC2)cc1 | 87% (active) | 4% (inactive) | -9% (inactive) | 96% (active) | inactive | inactive | inactive | inactive |
| Fc1ccccc1COc1ccc(Nc2ncnc3ccc(I)cc23)cc1Cl | 37% (inactive) | 17% (inactive) | -4% (inactive) | 90% (active) | inactive | inactive | inactive | inactive |
| COc1ccc2ncc(F)c(C(O)CN3CCC(NCc4ccc5c(n4)NC(=O)CO5)CC3)c2c1 (configuration not stated) | 51% (active) and 88% (active) | 6% (inactive) and 51% (active) | 3% (inactive) and -2% (inactive) | 99% (active) and 100% (active) | inactive | inactive | inactive | inactive |
| NC1=NC(c2ccccc2)(c2cccc(O)c2)C(=O)N1CCCc1ccccc1 (configuration not stated) | 38% (inactive) and 93% (active) | -2% (inactive) | -2% (inactive) and 4% (inactive) | 85% (active) and 98% (active) | inactive | inactive | inactive | inactive |
| Cc1cccc2[nH]c(-c3cccc(-c4cccc(CNCCCN5CCCC5=O)c4)c3)nc12 | 76% (active) | 9% (inactive) | 2% (inactive) | 100% (active) | inactive | inactive | inactive | inactive |
| CCCc1cc(Cc2cnc(N)nc2N)cc(CCC)c1OC | 1% (inactive) | 18% (inactive) | 1% (inactive) | 92% (active) | inactive | inactive | inactive | inactive |
| OC(CNc1ccnc(Nc2cccc(Cl)c2)n1)c1cccc(C(F)(F)F)c1 (configuration not stated) | 98% (active) | 11% (inactive) | 4% (inactive) | 101% (active) | inactive | inactive | inactive | inactive |
| CCCOc1cccc(C(=O)N[C@@H](Cc2ccccc2)[C@H](O)CNCc2cccc(OC)c2)c1 | 18% (inactive) | 14% (inactive) | -3% (inactive) | 102% (active) | inactive | inactive | inactive | inactive |
| CC(C)CNCc1cccc(-c2ccc(CNC3CCN(Cc4ccccc4)CC3)cc2)c1 | 99% (active) | 44% (inactive) | 3% (inactive) | 100% (active) | inactive | inactive | inactive | inactive |
| O=C(Nc1cc(Cl)c(Cl)cc1NC(=O)c1cccc(-c2ccccc2)c1O)c1cccc(-c2ccccc2)c1O | 100% (active) | 79% (active) | 2% (inactive) | 100% (active) | inactive | inactive | inactive | inactive |
| Cc1cc(NCCC(=O)NCCc2ccccc2)nc(NCCc2ccc(F)cc2)n1 | 7% (inactive) | 0% (inactive) | -1% (inactive) | 92% (active) | inactive | inactive | inactive | inactive |
| COc1cc(Cc2cnc(N)nc2N)cc(OCCCCc2nn[nH]n2)c1OC | 0% (inactive) | 7% (inactive) | 1% (inactive) | 97% (active) | inactive | inactive | inactive | inactive |
| O=C(/C=C/c1ccc(Cl)c(Cl)c1)NCCCCCN1CC[C@H](NC(=O)c2ccc3c(c2)OCO3)C1 | 3% (inactive) | 32% (inactive) | 0% (inactive) | 94% (active) | inactive | inactive | inactive | inactive |
| N#CC(CC(=O)c1ccc(Cl)cc1)c1cccc(F)c1 (configuration not stated) | 4% (inactive) | 5% (inactive) | 4% (inactive) | 97% (active) | inactive | inactive | inactive | inactive |
| CC(=O)Nc1cccc(C(=O)Nc2cccc(-c3cccc(-c4nc5ccccc5[nH]4)c3)c2)c1 | 66% (active) | 41% (inactive) | -5% (inactive) | 100% (active) | inactive | inactive | inactive | inactive |
| O=C(Nc1ccncc1)c1cn(-c2ccccc2)nc1-c1cccs1 | 10% (inactive) | 7% (inactive) | 4% (inactive) | 98% (active) | inactive | inactive | inactive | inactive |
| O=c1cc(NCCCNCc2cc(F)cc(C(F)(F)F)c2)[nH]c2ccccc12 | 15% (inactive) | -6% (inactive) | 1% (inactive) | 92% (active) | inactive | inactive | inactive | inactive |

| SMILES | growth inhibition [1] | inhibition [2] | inhibition [3] | growth inhibition [4] | outcome [5] | outcome [6] | outcome [7] | outcome [8] |
| --- | --- | --- | --- | --- | --- | --- | --- | --- |
| Clc1ccc2c(NCCNc3ccnc4cc(Cl)ccc34)ccnc2c1 | 96% (active) | 6% (inactive) | -6% (inactive) | 101% (active) | inactive | inactive | inactive | inactive |
| O=C1Nc2cccc3c2C1(CCCCN1CCC(c2cc4ccncc4[nH]2)CC1)CCC3 (configuration not stated) | -2% (inactive) and -4% (inactive) | -1% (inactive) and -8% (inactive) | -3% (inactive) | 97% (active) and 99% (active) | inactive | inactive | inactive | inactive |
| FC(F)(F)c1cccc(CNCCCCCNCc2ccc(Cl)cc2)c1 | 15% (inactive) | 13% (inactive) | -5% (inactive) | 91% (active) | inactive | inactive | inactive | inactive |
| CC(C)c1ccc(CN2CCCCC(NC(=O)c3cc(-c4ccccc4Cl)cs3)C2)cc1 (configuration not stated) | 64% (active) | 8% (inactive) | 3% (inactive) | 100% (active) | inactive | inactive | inactive | inactive |
| Cc1cc(N[C@@H](Cc2ccccc2)C(=O)NC2CCCC2)nc(NCCc2cccs2)n1 | 14% (inactive) | -6% (inactive) | -2% (inactive) | 99% (active) | inactive | inactive | inactive | inactive |
| Cn1nccc1C(=O)NCCNCc1ccc(-c2ccc(-c3nc4ccc(C(F)(F)F)cc4[nH]3)cc2)cc1 | 99% (active) | 35% (inactive) | -2% (inactive) | 100% (active) | inactive | inactive | inactive | inactive |
| CCc1cc(I)c2c(c1)C(NCCCNc1cc(=O)c3ccccc3[nH]1)CCN2 (configuration not stated) | 32% (inactive) | 19% (inactive) | -1% (inactive) | 89% (active) | inactive | inactive | inactive | inactive |
| Cc1noc(C)c1-c1ccc2c(Nc3ccccc3C(C)(C)C)c(C(=O)NCc3ccc(OC(C)C)cc3)cnc2c1 | 98% (active) | -3% (inactive) | 0% (inactive) | 100% (active) | inactive | inactive | inactive | inactive |
| O=C(Nc1ccc(Cn2ncc(N3CCCNCC3)c(Cl)c2=O)cc1)Nc1ccc(-c2ccccc2)cc1 | 41% (inactive) and 51% (active) | 12% (inactive) and 10% (inactive) | -2% (inactive) and 8% (inactive) | 93% (active) | inactive | inactive | inactive | inactive |
| Cc1ccc(CN2CCN(Cc3cccc(NC(=O)c4cccs4)c3)CC2)cc1C | 68% (active) | 41% (inactive) | 2% (inactive) | 96% (active) | inactive | inactive | inactive | inactive |
| CC(C)(C)c1ccc(N2C(N)=NC(N)=NC2(C)C)cc1 | -2% (inactive) | 27% (inactive) | -2% (inactive) | 93% (active) | inactive | inactive | inactive | inactive |
| Cc1[nH]c(C)c(-c2ccc(CCc3ccc(N)cc3)cc2)c(=O)c1Cl | 97% (active) | 2% (inactive) | 5% (inactive) | 97% (active) | inactive | inactive | inactive | inactive |
| NC(=O)COc1cccc2c1CCN(CCN1CCC(NC(=O)c3ccc(-c4ccc(Cl)cc4)cc3)CC1)C2 | 6% (inactive) | 44% (inactive) | -1% (inactive) | 92% (active) | inactive | inactive | inactive | inactive |
| Fc1ccc2ncc(Cl)c(CCN3CCC(NCc4cc5c(cn4)OCCO5)CC3)c2c1 | 20% (inactive) | 24% (inactive) | -4% (inactive) | 93% (active) | inactive | inactive | inactive | inactive |
| CCNc1cc(C)nc(Nc2ccc(NS(=O)(=O)c3ccccc3)cc2)n1 | 54% (active) | 41% (inactive) | -3% (inactive) | 100% (active) | inactive | inactive | inactive | inactive |
| CCCCCCCCNc1c2ccc(Cl)cc2nc2ccc(OC)cc12 | 96% (active) | 11% (inactive) | -3% (inactive) | 89% (active) | inactive | inactive | inactive | inactive |
| O=C(Nc1ccc(-c2cccc(-c3nc4ccc(C(F)(F)F)cc4[nH]3)c2)cc1)c1cccnc1 | 24% (inactive) | 74% (active) | -5% (inactive) | 100% (active) | inactive | inactive | inactive | inactive |
| CCN(CC(C)O)C(=O)c1ccc(-c2ccc(-c3nc4c(C)cccc4[nH]3)cc2)cc1 (configuration not stated) | 13% (inactive) | 18% (inactive) | -5% (inactive) | 94% (active) | inactive | inactive | inactive | inactive |
| CN(C)C(=O)C(CC(=O)NCc1ccccc1Cl)N(C)C (configuration not stated) (tested in a mixture with another compound) | 2% (inactive) | 7% (inactive) | -3% (inactive) | 96% (active) | inactive | inactive | inactive | inactive |
